MRP resist rev = compounds reversing MRP-mediated drug resistance. H69AR cells + 2 uM doxorubicin, CellTiter-Glo, 72 h. differential viability (reversal), % at 10 µM. 85,000 compounds, 0.04% hits. AID 602;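 active means viability drop by adding the cancer drug above about 55%, with treated viability meeting a 40% cutoff, limit read from the data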;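 further: viability without doxorubicin minus viability with 2 µM doxorubicin for each compound; larger differential means the compound sensitizes cells more to doxorubicin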
ERb SRC1 inh = blocks coactivator binding to human estrogen receptor beta. Q92731. TR-FRET ER-beta LBD / SRC1-Cy5 peptide binding; receptor agonist-loaded with 1 µM estradiol. inhibition, % at 25.6 µM. 86,000 compounds, 1.3% hits;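 active means compounds whose percent inhibition of the receptor-coactivator binding signal exceeds about 50% in the single-dose screen, limit read from the data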;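 further: 0% = receptor plus peptide wells without compound and 100% = peptide-only wells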
ERa coact pot = enhances coactivator binding to human estrogen receptor alpha | TR-FRET ERalpha-LBD/SRC-Cy5 coactivator binding, 2 h; 100 = basal binding, no effect | P03372 | AID 639 | coactivator binding (% of control), % at 25.6 µM | 86,000 compounds, 1.3% hits; in the data active means activity above about 200%;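 further: binding measured in presence of low estradiol as agonist stimulus; 0% = peptide alone without receptor and 100% = receptor with peptide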
MRP1 act = MRP-1 activation. H69AR cells + doxorubicin, viability rescue, CellTiter-Glo. viability increase, % at 10 µM. 140,000 compounds, 0.61% hits. AID 799;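 active means viability gain under doxorubicin at or above a set limit, the compound median plus 3 SD, cut at about 4.7% in these data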;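 further: MRP-1 overexpressing cells given doxorubicin 25 µM after compound pretreatment; 18-22 h compound pretreatment then 72 h with doxorubicin before readout; 0% = doxorubicin-only wells and 100% = vehicle-treated cells without doxorubicin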
Smad3 inh = blocks human Smad3 binding to FoxH1 peptide; TR-FRET Smad3/Dy647-FoxH1 peptide binding, europium anti-His; inhibition, % at 25 µM; AID 630; P84022; 88,000 compounds, 0.29% hits;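 active means compounds that reduce the energy-transfer binding signal between the protein and its labelled peptide by more than half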;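 further: 0% = Smad3 plus labelled peptide maximal FRET and 100% = peptide-only background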
Target sequence (P84022 whole entry, looked up): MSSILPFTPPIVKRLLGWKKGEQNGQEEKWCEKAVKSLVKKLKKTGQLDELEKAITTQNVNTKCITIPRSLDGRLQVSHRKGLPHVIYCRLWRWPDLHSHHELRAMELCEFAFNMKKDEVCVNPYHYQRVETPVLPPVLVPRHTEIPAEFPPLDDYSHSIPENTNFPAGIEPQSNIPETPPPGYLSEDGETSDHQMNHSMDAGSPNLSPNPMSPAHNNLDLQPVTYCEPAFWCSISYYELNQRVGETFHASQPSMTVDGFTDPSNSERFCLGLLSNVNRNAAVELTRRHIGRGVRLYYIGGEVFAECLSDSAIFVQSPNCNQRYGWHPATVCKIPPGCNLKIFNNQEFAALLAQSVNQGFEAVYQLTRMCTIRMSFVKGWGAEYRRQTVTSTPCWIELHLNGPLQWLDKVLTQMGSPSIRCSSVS
ERa coact inh = ER-alpha (human) coactivator binding inhibition; TR-FRET ER-alpha LBD / SRC-1 peptide, estradiol-bound; 86,000 compounds, 1.7% hits; inhibition, % at 25.6 µM; AID 629; in the data active means inhibition above about 50%;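 further: 0% = receptor plus peptide control and 100% = peptide only without receptor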
Starred values were filed as active, the others as inactive; · = not tested or not shown; [ ] = dose if it differs, or a comment. Compounds with a hit are over-represented: about 2.8% of the library has one in this group of screens.

SMILES	MRP resist rev	ERb SRC1 inh	ERa coact pot	MRP1 act	Smad3 inh	ERa coact inh
COc1cccc2sc(N3CCN(c4nc5ccccc5s4)CC3)nc12	0.8	29.9	236.3*	-5.7	4.0	49.3
COc1ccc(S(=O)(=O)N(C)CC(=O)NCc2ccco2)cc1	0.4	7.0	85.6	-4.0	7.4	7.1
COc1cc(OC)cc(C(=O)Nn2c(C)nc3ccccc3c2=O)c1	-11.4	0.0	108.0	-1.0	-4.1	-8.3
CCOC(=O)c1sc(NC(=O)CSc2nc3c(cc2C#N)CCC3)c(C#N)c1C	-18.4	10.7	111.0	·	-1.9	-0.7
COC(=O)c1ccc(NC(=O)C(=O)N2CCN(C(=S)Nc3cccc(OC)c3)CC2)cc1	·	·	·	6.2*	·	·
Nc1nc2nc3c(nc2c(=O)[nH]1)CN(c1ccc(C(=O)O)cc1)C3=O	·	·	·	·	15.0	·
Cc1ccc(/C=C2\SC(=S)N(c3c(C)n(C)n(-c4ccccc4)c3=O)C2=O)cc1	·	·	·	7.6*	·	·
CC(=O)Nc1nc(C(F)(F)F)cs1	·	·	·	-1.0	·	·
COc1ccc(CSc2nnc(Cc3sc(-c4ccccc4)nc3-c3ccccc3)o2)cc1	-12.0	-18.4	438.4*[fluorescence artefact?]	1.7	0.8	-41.2
COc1cccc(-c2cc(C(=O)NCc3ccc(Cl)cc3)no2)c1	4.1	19.6	95.1	2.1	-2.5	69.6*[fluorescence artefact?]
N=C(N)SCCCN	·	·	·	·	-16.2	·
CCOC(=O)c1cc2sc(C)cc2n1CC(=O)N1CCOCC1	2.4	-11.8	85.3	-3.4	-4.6	-6.3
CC(=O)Nc1nonc1-c1nc2ccccc2n1N(C(C)=O)C(C)=O	-5.5	75.5*	21.9	-1.2	11.5	86.2*[fluorescence artefact?]
NC1=NC(=O)/C(=C/c2cn(CCC(=O)O)nc2-c2ccc(F)cc2)S1	·	·	·	1.2	·	·
CN1CCc2c(sc3c2c(=O)n(-c2ccccc2)c2nnc(SCc4ccc(Cl)cc4)n32)C1	50.8	11.8	313.5*	-0.6	2.3	30.7
COc1ccc(N(CC(=O)NCc2ccco2)S(C)(=O)=O)cc1	18.3	99.0*[fluorescence artefact?]	96.3	-0.3	-2.6	-7.0
Cn1c(=O)c2c(nc(NCc3ccccc3)n2CC(=O)NCc2ccccc2)n(C)c1=O	·	·	·	-3.5	·	·
Cc1nc(SCC(=O)Nc2ccc(C)c(F)c2)c2oc3ccccc3c2n1	-6.1	-37.6	840.3*[fluorescence artefact?]	-1.3	17.1	-35.1
O=NN(Cc1ccc(Cl)cc1)[C@@H](C(=O)O)c1ccccc1	·	·	·	·	37.9	·
Cc1cc(C)n(C(=O)c2cccc(S(=O)(=O)N3CCOCC3)c2)n1	6.6	-1.3	75.0	0.0	-7.5	8.5
COc1ccc(-n2nnnc2SCC(=O)c2ccc3c(c2)OCCO3)cc1	16.5	-12.4	307.1*[fluorescence artefact?]	-0.1	5.6	-9.0
C[N+](C)(C)CC(=O)N/N=C/c1c(O)ccc2ccccc12	·	·	·	·	11.6	·
O=S(=O)(O)c1cc(N=[N+]([O-])c2cc(S(=O)(=O)O)c3ccccc3c2)cc2ccccc12	·	·	·	·	39.4	·
Cc1ccc(C(=O)CSc2nc(-c3ccccc3)ccc2C#N)cc1	·	·	·	-1.1	·	·
O=c1c2ccccc2nc2n1CC/C2=C/N1CCN(c2cccc(C(F)(F)F)c2)CC1	-20.0	99.6*[fluorescence artefact?]	59.2	-1.8	-8.9	70.5*[fluorescence artefact?]
SMILES	MRP resist rev	ERb SRC1 inh	ERa coact pot	MRP1 act	Smad3 inh	ERa coact inh
CCCNC(=O)c1oc2ccc3c(c2c1C)C(=O)CC(C)(C)O3	13.5	-15.3	94.7	7.1*	5.2	-2.1
Cc1ccc(S(=O)(=O)NC(=O)Nc2ncn[nH]2)cc1	·	·	·	·	1.4	·
Cc1cc(Cl)ccc1Nc1sc(C(=O)c2cc3cc(Cl)ccc3o2)c(N)c1C#N	·	·	·	·	14.1	·
O=C(COC(=O)CCNS(=O)(=O)c1ccc(Cl)cc1)NCc1ccco1	1.9	-23.4	102.3	-1.5	0.4	-18.5
Cc1cc(NC(=O)C(C)C)ncc1NC(=O)Cc1ccccc1	5.4	-36.0	123.2	1.6	11.8	-30.6
N#Cc1cc2ccccc2nc1SCC(=O)Nc1ccc(S(=O)(=O)N2CCCC2)cc1	-14.6	23.4	288.7*[fluorescence artefact?]	-2.2	1.3	15.7
O=C1CCC/C(=N/NC(=O)c2ccc(CN3c4cccc5cccc(c45)S3(=O)=O)cc2)C1	·	·	·	-2.5	·	·
O=C1/C(=C/c2cccnc2)SC(=S)N1c1ccccc1	·	·	·	2.2	·	·
O=C(CSc1oc(-c2ccco2)nc1S(=O)(=O)c1ccc(Cl)cc1)NCC1CCCO1 (stereo not given)	8.9	43.1	43.8	-1.9	-8.7	53.9*[fluorescence artefact?]
CC(=O)NCCC(=O)Nc1nc(-c2cccs2)c(-c2cccs2)s1	·	·	·	0.2	·	·
CCCCCCCc1nc2c(=O)n(C)c3ccccc3c2o1	2.6	18.5	116.7	-0.9	20.7	14.3
Cc1noc(/C=C/N(C)C)c1S(=O)(=O)N1CCCC(C(=O)NC2CCCCC2C)C1 (stereo not given)	-5.7	-0.8	110.7	8.6*	2.6	3.3
O=C(O)c1cc(=O)[nH]c(=S)[nH]1	·	·	·	·	-7.3	·
Cc1nc(C)c(C(=O)Nc2nc3c(C)cccc3s2)o1	-0.9	90.7*[fluorescence artefact?]	26.4	-3.5	4.4	91.6*[fluorescence artefact?]
C[N+](C)(C)c1ncnc2c1ncn2[C@@H]1C[C@H](O)[C@@H](CO)O1	·	·	·	·	29.7	·
Nc1nc(N)c(N=Nc2ccc(C(=O)O)c(O)c2)c(N)n1	·	·	·	·	54.9*	·
Clc1ccc(OCCSc2ncccn2)c2ccccc12	2.1	0.7	83.8	5.0*	0.9	-4.3
O=C1C=CC(=Nc2cccc3c(N=C4C=CC(=O)O4)cccc23)O1	·	·	·	·	0.8	·
COCC(=O)Nc1nnc(Cc2ccc(OC)cc2)s1	0.1	54.8*	107.5	-1.1	-6.3	26.9
O=C(Nc1cccn(Cc2c(Cl)cccc2Cl)c1=O)c1c(Cl)cccc1Cl	·	·	·	9.2*	·	·
O=C(Nc1cccc(-c2cn3cccnc3n2)c1)c1ccc2c(c1)OCO2	-6.6	10.2	116.1	-2.8	-9.5	60.5*
Cc1cc(Cl)ccc1OCC(=O)Nc1nc(N)nc(N)n1	·	·	·	·	1.8	·
Cc1ccc(C)n1-c1ncn[nH]1	-2.3	8.4	132.3	1.6	8.9	3.3
Cc1n[nH]c(=S)n(/N=C/c2ccccn2)c1=O	7.6	-0.5	97.7	6.0*	11.3	-1.8
COc1cccc(-c2ccc(C#N)c(SCC(=O)NCCc3ccccc3)n2)c1	·	·	·	-2.3	·	·
SMILES	MRP resist rev	ERb SRC1 inh	ERa coact pot	MRP1 act	Smad3 inh	ERa coact inh
Nc1ccc(C(=O)C[C@H](N)C(=O)O)cc1O	·	·	·	·	2.7	·
Cn1c(O)c(C(C#N)=C2N=c3ccccc3=N2)c2ccccc21	-11.2	48.5	67.9	-4.5	18.2	80.3*[fluorescence artefact?]
O=C(Nc1ccc2nn(-c3ccccc3)nc2c1)c1ccc2c(c1)OCO2	40.8	35.9	181.4	-0.4	-18.7	51.2*
Nc1c(C(=O)Nc2ccccc2)sc2nc3c(c(-c4ccco4)c12)CCCC3	-2.3	16.2	132.7	-3.7	0.3	13.6
COC(=O)[C@@H]1O[C@H](SCCN)[C@@H](O)[C@H](O)[C@H]1O	·	·	·	·	39.0	·
Cc1[nH]n(-c2ccccc2)c(=O)c1/C=N/n1c(C)nc2ccccc2c1=O	-6.0	-7.6	101.5	-3.2	11.9	-6.1
CCCCOc1ccc(C(=O)Oc2ccc(C)nc2)cc1	5.8	-3.1	112.2	5.5*	-3.4	1.7
Cc1ccc2nc(SCC(=O)Nc3ccccc3N3CCOCC3)c(C#N)cc2c1	-21.4	17.2	216.8*[fluorescence artefact?]	-1.8	-7.3	18.9
Cc1ccc(S(=O)(=O)c2nc(S(C)(=O)=O)sc2N(C)C)cc1	24.1	-0.4	120.6	-1.2	11.5	5.4

From PubChem
